# An excerpt weighted towards active compounds, which were near 10% of everything screened.
# HP1b chromo inh – blocks HP1-beta chromodomain binding to methylated histone tails | P83916 | AlphaScreen HP1-beta / biotin-H3K9me3 peptide binding | Potency, µM (top dose mostly 114 µM), for inactives: at the top dose activity change, negative = inhibition, actives largely listed as inhibitors | actives 0.56% (n = 390,000); further: nearly all actives have a fitted effect of over 70% in size
# Target sequence (P83916 whole entry, looked up): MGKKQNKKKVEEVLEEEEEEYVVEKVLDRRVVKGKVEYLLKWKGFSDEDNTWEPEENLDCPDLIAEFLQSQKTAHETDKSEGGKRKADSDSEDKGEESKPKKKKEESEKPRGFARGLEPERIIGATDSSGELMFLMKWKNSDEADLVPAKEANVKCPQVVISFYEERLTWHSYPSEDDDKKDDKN
#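 HP1-beta protein (50 nM final) preincubated 30 min at room temperature with biotinylated H3(1-18)K9me3 peptide (50 nM) in PBS pH 7.4, 0.01% Tween-20, then compound added for 30 min. AlphaScreen streptavidin donor/nickel chelate acceptor beads (10 ug/mL final), 30 min dark, luminescence read.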
# GLS inhibitor – blocks human kidney-isoform glutaminase activity; O94925; GLS enzymatic activity, qHTS titration; Potency, µM (titrated, usually from 45.5 µM), inactives show at the top dose activity change, negative = inhibition, most hits filed as inhibitors; actives 0.21% (n = 410,000); further: on the % scale 0 is the no-effect control and ±100 the full control effect
#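 Human kidney-isoform GLS in 45 mM KH2PO4 pH 8.2, 0.02% Tween-20, with compound, started with 1mM L-Glutamine (added stock). Glutamate oxidase/HRP/Amplex red coupled fluorescence read at start and after 30 min at RT.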
# BAZ2B block – blocks human BAZ2B. AlphaScreen BAZ2B-H3K14Ac peptide displacement. actives 4.4% (n = 360,000). Potency, µM (highest dose often 114 µM), inactives show at the highest dose activity change, negative = inhibition, hits mostly inhibitors. Q9UIF8; further: on the % scale 0 is the no-effect control and ±100 the full control effect; nearly all actives have a fitted effect of over 60% in size
#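 Multi-concentration screen (max 110 uM) measuring displacement of acetylated histone H3 peptide from BAZ2B by AlphaScreen, using 50 nM protein, 50 nM peptide and 10 ug/mL streptavidin donor plus Ni-chelate acceptor beads.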
# JMJD2A Tudor – JMJD2A Tudor domain (human) inhibition; O75164; AlphaScreen JMJD2A-Tudor / H3K4me3 peptide binding; Potency, µM (highest dose often 114 µM), for inactives: at the top dose activity change, negative = inhibition, actives largely listed as inhibitors; actives 4.4% (n = 390,000); AID 504339; further: on the % scale 0 is the no-effect control and ±100 the full control effect; nearly all actives have a fitted effect of over 50% in size
# G9a inh – G9a (human) methyltransferase inhibition. Q96KQ7. G9a H3K9 monomethylation, AlphaScreen, 2 h. Potency, µM (series often up to 102 µM), without a hit: at the highest dose activity, negative = inhibition, actives largely listed as inhibitors. actives 8.8% (n = 350,000). AID 504332; further: on the % scale 0 is the no-effect control and ±100 the full control effect; nearly all actives have a fitted effect of over 75% in size
# Target sequence (Q96KQ7 913-1193 limits assumed): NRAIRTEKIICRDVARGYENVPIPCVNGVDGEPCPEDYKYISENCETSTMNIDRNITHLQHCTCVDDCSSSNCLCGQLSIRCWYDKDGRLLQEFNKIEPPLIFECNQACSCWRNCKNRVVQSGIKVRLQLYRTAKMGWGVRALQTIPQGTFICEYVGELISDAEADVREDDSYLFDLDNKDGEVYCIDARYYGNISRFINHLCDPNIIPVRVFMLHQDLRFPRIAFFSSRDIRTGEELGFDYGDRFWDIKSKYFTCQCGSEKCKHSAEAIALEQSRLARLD
#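 Quantitative HTS format: methyltransferase activity on a biotin-tagged H3K9 peptide is measured by AlphaScreen, using a rabbit anti-monomethyl-H3K9 antibody with streptavidin donor and anti-IgG acceptor beads. Final levels are 20 nM enzyme, 500 nM peptide, 20 uM SAM; 2 h RT.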
# * marks the source's active call; other numbers are inactive results; ? = inconclusive; . = no result given; [ ] = remark or other dose. The call rests on the fitted dose curve; in most records, active means well fitted curve in the direction sought with a large enough effect; inconclusive means small, poorly fitted or top-dose-only effect, or another doubt; inactive means no such curve, though single readings can be large; an effect the other way counts as inactive or inconclusive. Potency means the concentration at half of the fitted maximal effect.
SMILES,HP1b chromo inh,GLS inhibitor,BAZ2B block,JMJD2A Tudor,G9a inh
Cc1oc(/N=C/c2ccc(F)cc2)c(C#N)c1C,20.0%,-0.8%,-31.4%,-3.3%,?
Cc1cc(C)c(C)c(C(=O)CSc2nnc(-c3ccc4[nH]c(C)c(C)c4c3)o2)c1C,28.5%,4.1%,13.3%,-14.6%,25.1µM*
C=CC[n+]1c(-c2ccc(OC)cc2)csc1NNC(=O)Nc1ccccc1,-34.2%,10.2%,10µM*,50.1µM*,14.1µM*
O=C(N/N=C/c1ccc(-c2cccc([N+](=O)[O-])c2)o1)c1ccc([N+](=O)[O-])cc1,-3.9%,-12.2%,-29.7%,-29.2%,-0.2%
C=CCc1cc(OC)ccc1OCCCCn1cncn1,?,0.0%,50.1µM*,5.62µM*,28.2µM*
CCOC(=O)c1c(/N=C/N(C)C)sc(/C=N/Nc2ccccc2)c1-c1ccccc1,-10.5%,24.4%,-4.2%,?,?
CCCCCCn1c(/C=C/c2ccccc2)nc2ccccc21,299.6%,-0.9%,408.4%,184.6%,165.3%[59 µM]
CC(Sc1nc(N)c2c3c(sc2n1)CSC(C)(C)C3)C(=O)Nc1ccccc1 (stereo unspecified),?,?,-7.4%,11.2µM*,-19.7%
CCCC1(CCC)NC(=O)N(CC(=O)N2CCc3ccccc32)C1=O,14.1%,18.8%,.,-4.5%,.
Cc1ccc(OCCOCCNC(C)(C)C)c([N+](=O)[O-])c1,-9.7%,1.3%,79.4µM*,8.91µM*,14.1µM*
CCn1c(SC)nnc1-c1sc2cc(Cl)ccc2c1Cl,17.2%,-8.1%,-2.2%,-5.9%,-16.2%[59 µM]
Cc1ccc(S(=O)(=O)N2CCN(C(=O)COC(=O)CSc3cc(C)ccc3C)CC2)c(C)c1,17.0%,0.5%,12.1%,-10.5%,11.2%[12.7 µM]
CCn1c(=O)n(CC)c2cc(N3CCCC3)c(NC(=O)c3ccc(C)c([N+](=O)[O-])c3)cc21,11.8%,0.3%,-32.3%,?,8.91µM*
O=C(Nc1nnc(-c2cccs2)o1)c1ccco1,44.6%,-4.7%,35.5µM*,44.7µM*,10µM*
CC(=O)N1CCN(c2ccc(NCc3ccccc3)cc2)CC1,-8.2%,62.8%,?,?,14.1µM*
O=C1N=C(N2CCOCC2)S/C1=C/c1ccc(-c2ccc(F)cc2)o1,36.5%,-1.1%,-23.0%,-11.2%,.
O=C(c1cc([N+](=O)[O-])ccc1N1CCCC1)N1CCCCC1,24.9%,-9.6%,-26.4%,6.9%,2.6%
Cc1cccc(NC2=NCC(=O)N2Cc2cccs2)c1,14.5%,-9.1%,?,-1.4%,70.8µM*
COc1ccc(C(=O)Nc2ccc(S(=O)(=O)Nc3cc(C)nc(C)n3)cc2)cc1,80.7%,1.4%,-3.4%,-9.6%[11.4 µM],19.7%[12.7 µM]
CC(O)CNCCCOc1ccc(Cl)cc1C(C)(C)C (stereo unspecified),?,0.0%,?,0.891µM*,.
COc1ccc(NC(=O)C(NS(=O)(=O)c2ccc3c(c2)CCCN3C(C)=O)C(C)C)c(OC)c1 (stereo unspecified),6.6%,-1.7%,56.2µM*,-23.9%,?
Clc1cccc(-c2nnc(SCc3nc4ccccc4[nH]3)n2Cc2ccco2)c1,-4.9%,-1.2%,?,?,39.8µM*
CCOc1cc2[nH]c(=S)n(Cc3ccc(C(=O)NCCN(CC)CC)cc3)c(=O)c2cc1OCC,15.2%,-1.9%,-19.5%,?,35.5µM*
CCN(CC)CCNC(=O)CCCCn1c(=S)[nH]c2c([nH]c3ccc(OC)cc32)c1=O,?,-3.9%,?,3.98µM*,12.6µM*
CC(=O)COc1nc2c(c(-c3ccco3)c1C#N)CCc1ccccc1-2,9.2%,-1.3%,-16.2%,22.4%,44.7µM*
SMILES,HP1b chromo inh,GLS inhibitor,BAZ2B block,JMJD2A Tudor,G9a inh
CCOc1ccccc1Oc1coc2cc(OC(=O)c3ccco3)ccc2c1=O,13.7%,4.6%,7.5%,-7.7%,-9.6%[59 µM]
O=C(O)C1CCN(C(=O)c2ccccc2C(=O)N2CCC(C(=O)O)CC2)CC1,20.3%,7.4%,-6.7%,-7.9%,-5.0%
NCCCC[C@H](N)c1nnc([C@H](CC(=O)O)NC(=O)C2CCNCC2)o1,52.4%,15.4%,-31.5%,-17.5%,?
COC(=O)/C(C#N)=C/c1c(N2CCN(C)CC2)nc2ccccn2c1=O,8.0%,1.8%,2.9%,-4.4%,-12.9%[2.33 µM]
O=C(/C=C/c1cccnc1)c1ccccc1O,38.4%,-10.1%,-26.2%,0.0%,35.5µM*
O=C(NCCCCNC(=O)c1ccc(F)cc1)c1ccc(F)cc1,38.6%,-11.0%,7.4%,5.3%,22.2%
CCC(=O)c1ccc(OCC(=O)O)c(OC)c1,49.1%,-9.5%,1.3%,-0.3%,79.4µM*

# Bioassay records (PubChem BioAssay)
